The text below walks through data of PubChem BioAssay AID743449 (Broad Institute, 2014).

Out of some 9,900 compounds screened, about 90 (0.9%) were called active. Not shown: some 2% with an inconclusive outcome. This is one part of a sample in which actives are shown more often than they occur. A number with no mark means an inactive call.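 Rule for the calls: active = mean normalized replicate activity at least 50 and at least half of replicates each reaching 50; inconclusive = only one of the two criteria met; inactive = neither criterion met.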

The assay in a line: reduction of CTGF mRNA in DLD1 cells – DLD1 colon cancer cells, RT-qPCR, single point, primary screen (AID 743449).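 Note: 0% = neutral control wells and 100% = dasatinib control wells; higher means stronger suppression of CTGF expression like dasatinib.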 The note with it: 24 h, at 12.5 µM, hits give high values. (In qPCR the cycle at which signal appears reflects the starting amount.)
What is called inhibition is the relative decrease from the control value, in per cent. As to `C/C=C/c1ccc([C@H]2[C@H](CO)N3CCCCN(C(=O)Cc4cccnc4)C[C@@H]23)cc1`, the inhibition is 13.9%.

As to `O=C(Cc1ccncc1)N1CCCCN2[C@H](C1)[C@H](c1ccc(C#Cc3ccccc3F)cc1)[C@@H]2CO`, the inhibition is 104% (active).

As to `O=C(Cc1ccncc1)N1CCCCN2[C@H](CO)[C@@H](c3ccc(C#Cc4ccccc4F)cc3)[C@@H]2C1`, the inhibition is 39.4%.

For `O=C(Cc1ccncc1)N1CCCCN2[C@H](CO)[C@@H](c3ccc(C#Cc4ccccc4F)cc3)[C@H]2C1`, the inhibition is 54.3% (active).

Regarding `COc1cccc(-c2ccc([C@@H]3[C@@H](CO)N4CCCCN(C(=O)Cc5ccncc5)C[C@@H]34)cc2)c1`, the inhibition was 32.9%.

For the compound `COc1cccc(-c2ccc([C@H]3[C@@H](CO)N4CCCCN(C(=O)Cc5ccncc5)C[C@@H]34)cc2)c1`, the inhibition was 18.9%.

With `O=C(Cc1ccncc1)N1CCCCN2[C@@H](CO)[C@H](c3ccc(C#Cc4ccccc4F)cc3)[C@@H]2C1`, the inhibition is 22.3%.

`COc1cccc(-c2ccc([C@H]3[C@H]4CN(C(=O)Cc5ccncc5)CCCCN4[C@H]3CO)cc2)c1`: the inhibition was 76.7% (active).

For the compound `O=C(Cc1ccncc1)N1CCCCN2[C@@H](CO)[C@@H](c3ccc(C#Cc4ccccc4F)cc3)[C@@H]2C1`, the inhibition was 27.9%.

For the compound `COc1ccccc1CN1[C@H](CO)[C@H](c2ccccc2)C12CN(C(=O)Cc1ccccc1)C2`, the inhibition was -16.1%.

In the case of `C[C@@H]1CN([C@@H](C)CO)C(=O)CCCn2nncc2CO[C@H]1CN(C)C(=O)Oc1cccc2ccccc12`, the inhibition is -0.0735%.

With `O=C(Cc1ccncc1)N1CCCCN2[C@H](C1)[C@@H](c1ccc(C#Cc3ccccc3F)cc1)[C@@H]2CO`, the inhibition was 12.4%.

`O=C([C@H]1N[C@H]2c3cccc(=O)n3C[C@H]2[C@@H]1CO)N1CCCCC1`: the inhibition is -21.1%.

For the compound `C/C=C/c1ccc([C@H]2[C@@H](CO)N3CCCCN(C(=O)Cc4cccnc4)C[C@@H]23)cc1`, the inhibition is -13.7%.

Consider `O=C(O)[C@H]1[C@H](CO)[C@H]2Cn3c(ccc(-c4ccncc4)c3=O)[C@@H]1N2S(=O)(=O)c1ccccc1F`, for which the inhibition was -4.67%.
